# HT1080 IDH1KD tx: kills HT-1080 cells with IDH1 knockdown; HT-1080 IDH1 knockdown viability, ATP luminescence, 48 h; Potency, µM (top dose mostly 46.1 µM), actives largely listed as cytotoxic; 360,000 tested, 2% active
#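 IDH1KD HT-1080 cells, 750/well, RPMI + 5% FBS; compound pinned after 2 h settling; 48 h, 37 °C; CellTiter-Glo luminescence; % activity normalised to DMSO and no-cell wells; curves fitted, classed by r2 and efficacy.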
# IL-1B inflam inh: inhibitors of inflammasome signaling (IL-1 beta secretion); THP-1 LPS/ATP IL-1B secretion, AlphaLISA, 16 h; stronger effect = lower value; activity change, % at 57.5 µM; 360,000 tested, 4.7% active; in the data active = activity change below about -50%; inconclusive = mostly about -30% to -49%
#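 Secreted IL-1B measured by AlphaLISA bead assay after 16 h compound exposure of THP-1 cells; compounds (final up to 57.5 uM) added 1 h before LPS (250 ng/mL) and ATP (1.25 mM) stimulation; lower signal means less secretion.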
# ELG1 repair inh: inhibitors of ELG1-dependent DNA repair in HEK293T cells; Potency, µM (doses to about 46.1 µM), usual class: inhibitors; 330,000 tested, 2.3% active; AID 504467; HEK293T ELG1-luciferase reporter, luminescence, 16 h; DNA damage induced by 5-fluorouridine; note: nearly all actives have a fitted effect of over 55% in size
#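 Luminescence from the luciferase reporter, measured 30 min after ONE-Glo reagent at room temperature, was the read-out. Beforehand, 2,000 cells per well were exposed for 16 hr at 37 °C to 5-fluorouridine together with compound or vehicle.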
# DT40 TDP1 CPT: DT40-hTDP1 cell growth loss with CPT | chicken DT40 Tdp1-/-;hTDP1 cells + 20 nM CPT, ATP luminescence, 48 h | Potency, µM (titrated, usually from 46.2 µM), most hits filed as inhibitors | 420,000 tested, 12% active; note: nearly all actives have a fitted effect of over 55% in size
#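 Chicken DT40 Tdp1-/- cells complemented with human TDP1, 400 cells/well, exposed to compounds plus 20 nM camptothecin for at least 48 h at 37 C; viability read as ATP content by CellTiter-Glo luminescence.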
# TDP1 cell noCPT: qHTS for Inhibitors of human tyrosyl-DNA phosphodiesterase 1 (TDP1): qHTS in cells in absence of CPT; Potency, µM (doses to about 46.2 µM), actives largely listed as inhibitors; 420,000 tested, 15% active; DT40 Tdp1-/- hTDP1 cells, no CPT, ATP luminescence, 48 h; note: nearly all actives have a fitted effect of over 55% in size
#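 DT40 Tdp1-/-;hTDP1 cells, no CPT (DMSO vehicle only), 400 cells/well; compounds pin-transferred; ≥48 hr, 37 °C; CellTiter-Glo 30 min RT dark, luminescence read.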
# HT1080NT lethal: kills 2HG-producing HT-1080-NT fibrosarcoma cells. Potency, µM (doses to about 46.1 µM), hits mostly cytotoxic. 360,000 tested, 1.6% active. HT-1080-NT fibrosarcoma viability, CellTiter-Glo ATP luminescence, 48 h. AID 686970;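 note: NT is the 2HG producing partner of a matched IDH1 knockdown line; nearly all actives have a fitted effect of over 55% in size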
#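 Toxicity toward the 2HG-producing NT line was scored as %Activity, normalised to DMSO and no-cell wells, from CellTiter-Glo luminescence after 48 hours' treatment.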
# Numbers stand for hits; – = inactive; ? = inconclusive; · = not tested or not shown; [ ] = remark or other dose. Sampled rows, rich in hits. Any-hit rate of the full collection: about 19%. Unless noted, calls come from the whole dose curve; as a rule, active = well fitted curve in the direction sought with a large enough effect; inconclusive = small, poorly fitted or top-dose-only effect, or another doubt; inactive = no such curve, though single readings can be large; an effect the other way counts as inactive or inconclusive.
SMILES,HT1080 IDH1KD tx,IL-1B inflam inh,ELG1 repair inh,DT40 TDP1 CPT,TDP1 cell noCPT,HT1080NT lethal
CCCCOC(=O)C(C#N)c1nc2ccccc2nc1N1CCN(Cc2ccc3c(c2)OCO3)CC1 (stereo unspecified),–[9.24 µM],–,–,16.4µM,18.4µM,–
CCOc1ccc(CN2CCC(Cc3ccccc3)CC2)cc1,–,–,–,?,?,–
O=[N+]([O-])c1ccc(Sc2nnnn2-c2ccccc2)c(Cl)c1,10µM,–,–,?,21µM,8.9µM
CCS(=O)(=O)N1CCC2(CC1)OC(=O)C(C)=C2C(=O)NCc1ccc(OC)c(OC)c1,·,·,·,–,–,·
CCC(=NCCc1c(C)[nH]c2ccccc12)C1=C(O)CC(c2ccccc2)CC1=O (stereo unspecified),8.2µM,?,8.2µM,4.11µM,2.91µM,?
Cc1ccc(NC(=O)CN(C)C(=O)Cc2ccc3c(c2)CCC3)cc1,–,–,–,?,–,–
CCN(C(=O)COC(=O)c1cccnc1SC)c1c(N)n(Cc2ccccc2)c(=O)[nH]c1=O,–,–,–,–,–,–
COc1ccc(C(=O)Nc2cc([N+](=O)[O-])ccc2N2CCCC2)cc1,–,–,–,–,–,–
CCc1nn(-c2ccccc2)c2c1-c1cc(OC)c(OC)cc1C1(N2)C(=O)Nc2ccccc21 (stereo unspecified),–,–,21µM,?,?,–
CCCC(=O)N(Cc1cc(=O)[nH]c2ccccc12)c1ccc(C)cc1C,–,–,–,–,?,–
O=C1c2ccccc2N[C@@H]2C=CC[C@@H]2N1O,–,–,–,–,–,–
C=CC[C@@H](Cc1ccc(F)cc1)C(=O)OC[C@@H]1CCCN1C(=O)[C@H](CC=C)CC(=O)N[C@H](CO)Cc1ccccc1,–,-70,?,?,18µM,–
O=C(NCCC(=O)N(Cc1ccco1)Cc1cccs1)c1ccc([N+](=O)[O-])cc1,–,–,–,?,?,–
CN(C(=O)c1cccc(NC(=O)Cc2ccc(NC(=O)C3CCCN(C(=O)CCc4ccccc4)C3)cc2)c1)C1CCC1 (stereo unspecified),–,–,·,?,14.6µM,–
O=C(CCC(=O)N1CCOc2ccc(Cl)cc21)NCCCN1CCN(c2ccccc2F)CC1,?,–,–,21µM,18µM,?
COc1cccc(CN(C)C(=O)c2ccc(Cl)c(S(=O)(=O)N3CCCCCC3)c2)c1OC,–,-53,·,?,?,–
O=C(/C=C/c1ccc(Cl)cc1)NC(=S)Nc1ccc(NC(=O)c2ccco2)cc1,?,–,?,?,8.2µM,?
Cc1ccc2c(C)c(C(=O)N(Cc3ccc(F)cc3)C3CCS(=O)(=O)C3)oc2c1 (stereo unspecified),–,?,?,?,?,–
CCc1nc(N=Nc2c(O)[nH]c3ccccc23)c2c3c(sc2n1)CCC3,–,–,–,13µM,16.4µM,–
COc1ccc(-c2csc(C(C#N)=C(O)CSc3nccn3C)n2)cc1OC,–,–,·,–,?,–
COc1cc(NC(=O)c2ccc(C(C)(C)C)cc2)c(OC)cc1NC(=O)CN1CCCCC1,–,–,?,?,21µM,–
O=S1OC(c2ccccc2)c2cc(Cl)ccc21 (stereo unspecified),–,-111,–,–,–,–
Cc1cc(C(=O)N2CC(C)CC(C)C2)n(-c2ccccc2)n1 (stereo unspecified),–,–,?,10µM,8.2µM,–
N[C@@H](CCS(=O)O)C(=O)O,·,·,·,?,–,·
Cc1ccc(NC(=O)CCc2nnc3ccc(N4CCC5(CC4)OCCO5)nn23)cc1F,–,–,–,–,–,–
SMILES,HT1080 IDH1KD tx,IL-1B inflam inh,ELG1 repair inh,DT40 TDP1 CPT,TDP1 cell noCPT,HT1080NT lethal
O=C(Nc1cc(C(F)(F)F)ccc1-n1cncn1)c1ccc(Br)cc1,–,?,–,–,–,–
O=C(CN(Cc1ccc(Cl)cc1)C(=O)CNS(=O)(=O)c1ccccc1)NCC1CCCO1 (stereo unspecified),–,–,–,–,–,–
CC1=C(C(=O)Nc2ccc(C)cn2)C(c2cnn(C)c2)C2=C(CCCC2=O)N1 (stereo unspecified),–,–,?,–,–,–
Cc1ccsc1/C=C/c1ccc2cccc(O)c2n1,11.2µM,–,?,?,23.1µM,12.6µM
COc1ccccc1/C=C/CN1CCN(Cc2ccc(F)cc2)C(CCO)C1 (stereo unspecified),–,?,–,?,18µM,–
CN(C)c1cccc(/C=C(\C#N)c2ccccc2)c1,3.3µM,–,?,2.9µM,2.3µM,?
COc1cccc(-c2ccc3ncnc(N4CCNCC4)c3c2)c1,·,·,·,?,–,·
